Screening data: PubChem BioAssay, National Center for Advancing Translational Sciences (NCATS)
Tau fibril ThT: tau fibrillization inhibition (ThT binding) | recombinant tau K18 P301L, heparin-induced fibrillization, ThT fluorescence | Potency, µM (series often up to 57.4 µM), for inactives: at the top dose activity, negative = inhibition, usual class: inhibitors | hit rate 2.1% among 270,000; note: potency is the fitted concentration of half-maximal effect; nearly all actives have a fitted effect of over 55% in size
Target sequence (P10636 561-689 P618L limits assumed): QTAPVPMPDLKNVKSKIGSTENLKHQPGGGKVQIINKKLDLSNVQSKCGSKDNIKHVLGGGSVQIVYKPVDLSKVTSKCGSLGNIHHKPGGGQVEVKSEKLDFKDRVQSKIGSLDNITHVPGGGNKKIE
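Recombinant human tau K18 fragment […] carrying P301L, 15 uM unlabeled plus 0.24 uM Alexa 594-labeled, was fibrillized with 20 uM heparin in 100 mM sodium acetate pH 7 for 6 hr at 37 C; 30 uM ThT fluorescence read after 1 hr.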
Tau FP inhib: inhibitors of human tau fibril formation; K18 P301L tau heparin fibrillization, Alexa594 FP, 6 h; Potency, µM (doses to about 57.7 µM), without a hit: at the top dose activity, negative = inhibition, most hits filed as inhibitors; hit rate 0.39% among 280,000; AID 1468; note: potency is the fitted concentration of half-maximal effect; nearly all actives have a fitted effect of over 55% in size
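Heparin (20 uM) drove fibril formation of recombinant tau K18 P301L, 15 uM unlabeled with 0.24 uM Alexa 594 label, for 6 hr at 37 C in 100 mM sodium acetate pH 7. Fluorescence polarization (555/632 nm) read 1 hr after 30 uM ThT.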
KDM4E inh: inhibitors of human JMJD2E histone demethylase; Potency, µM (doses to about 57.1 µM), without a hit: at the top dose activity change, negative = inhibition, most hits filed as inhibitors; hit rate 1.6% among 230,000; B2RXH2; AID 2147; JMJD2E catalytic domain, FDH-coupled NADH fluorescence (FDH is formaldehyde dehydrogenase);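 note: potency is the fitted concentration of half-maximal effect; 0% = wells with enzyme and -100% = buffer wells without enzyme; nearly all actives have a fitted effect of over 50% in size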
Target sequence (B2RXH2 1-337 limits assumed): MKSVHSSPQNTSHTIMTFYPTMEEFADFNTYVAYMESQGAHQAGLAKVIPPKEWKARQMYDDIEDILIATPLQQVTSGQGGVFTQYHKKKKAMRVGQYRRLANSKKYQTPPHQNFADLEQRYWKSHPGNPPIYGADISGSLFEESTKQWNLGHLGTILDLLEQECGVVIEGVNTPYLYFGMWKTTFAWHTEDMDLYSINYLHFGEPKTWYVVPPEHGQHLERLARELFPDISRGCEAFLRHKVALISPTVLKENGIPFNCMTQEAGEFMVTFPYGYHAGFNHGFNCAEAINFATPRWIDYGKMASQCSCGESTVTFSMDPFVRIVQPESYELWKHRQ
Tau fluor counter: counter-screen for tau fibril formation inhibitors | tau K18 P301L Alexa594 fluorescence, heparin fibrillization | Potency, µM (doses to about 57.7 µM), for inactives: at the top dose activity change, negative = decrease | hit rate 0.93% among 280,000 | AID 1463; note: potency is the fitted concentration of half-maximal effect; nearly all actives have a fitted effect of over 55% in size
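Human tau K18 P301L (15 uM unlabeled, 0.24 uM Alexa 594-labeled) in 100 mM sodium acetate pH 7 with 20 uM heparin, 6 hr at 37 C. ThT 30 uM added, 1 hr ambient; Alexa 594 FP and total fluorescence read at 555/632 nm.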
Coupling enz: coupling enzyme interference in Giardia aldolase counter-screen | activity change, negative = inhibition, % at 58.2 µM, hits read low | hit rate 0.67% among 290,000 | coupling enzyme system counterscreen, AmpLite Red fluorescence; in the data active = activity change below about -30%
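Compounds tested against the coupling enzymes alone at 57.5 uM final; readout was AmpLite Red fluorescence (525/598 nm) after 20 min at RT.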
The depositor's hits bear a star; ? = inconclusive; · = not tested or not shown; ! = not confirmed by another sample; [ ] = another dose, or the depositor's remark. Sampled rows, rich in hits. Any-hit rate of the full collection: about 3%. Unless noted, calls come from the whole dose curve; as a rule, active = well fitted curve in the direction sought with a large enough effect; inconclusive = small, poorly fitted or top-dose-only effect, or another doubt; inactive = no such curve, though single readings can be large; an effect the other way counts as inactive or inconclusive. Unless noted, % is set by controls: 0 for no effect and ±100 for the full control effect.

SMILES | Tau fibril ThT | Tau FP inhib | KDM4E inh | Tau fluor counter | Coupling enz
COc1ccc(NC(=O)c2c(NCc3ccc(C)o3)sc3c2CCC(C)C3)c(OC)c1 (configuration not stated) | ? | -9% | · | ? | ·
N#Cc1c(C(F)(F)F)cc(C2CC2)nc1N1CCCC1 | -15% | -13% | ? | -14% | -34*
Cc1cccc(NC(=O)N2CCC(CN3CCCCCC3)CC2)c1C | -14% | ? | · | -7% | ·
O=C(NC1CCCCCC1)c1ccccc1-c1ccccc1 | -3% | 9% | 3% | 0% | 3
COc1ccc(N=C(NN)c2ccc3ccccc3n2)cc1 | 16µM* | -5% | ? | -10% | -10
COC(=O)c1c(Oc2ccc(C(C)=O)cc2)nnc(-c2ccccc2)c1-c1ccccc1 | ? | -2% | · | -22% | ·
CCCCC1CCC(C(=O)N2CC(=O)Nc3ccc(C)cc3C2c2ccc(F)cc2)CC1 (configuration not stated) | -12% | 1% | · | -5% | ·
Cc1ccc(C)c(NC(=O)CSc2nncn3c2cc2sccc23)c1 | -13% | ? | · | -14% | ·
COc1ccc(CNC(=O)c2ccc(NC(=O)N3CCCCc4ccccc43)cc2)c(OC)c1 | 2% | 1% | · | -2% | ·
COC(=O)c1c(NC(=O)c2nc3ccccc3s2)sc2c1CCN(C(C)=O)C2 | 16µM* | -5% | -1% | -23% | 1
Cc1cc(=O)n2[nH]c(-c3ccsc3-n3c(C)ccc3C)cc2n1 | · | ? | ? | ? | -7
CC1(C)OC(C)(C)/C(=C/Nc2ccc(O)cc2)C1=O | 14µM* | ? | ? | ? | -44*
CCOc1cc(/C=C2/SC(=S)N(Cc3ccccc3)C2=O)ccc1O | · | · | · | · | 0
O=C(Nc1cc(-c2nc3ccccc3o2)ccc1Cl)c1ccc(N2CCCCC2)c([N+](=O)[O-])c1 | ? | -17% | · | -19% | ·
CCOC(=O)c1c(C)oc2c1C(=O)c1ccccc1C2=O | ? | -4% | -25% | -17% | -43*
CCC(CO)Nc1ccc(-c2nn(C)c(=O)c3ccccc23)cc1[N+](=O)[O-] (configuration not stated) | 25µM* | 10% | 1% | -20% | 0
COc1cccc(CNC(=O)CN(C)S(=O)(=O)c2ccc3[nH]c4c(c3c2)CCCC4)c1 | -4% | ? | · | ? | ·
Cc1cccc(NC(=O)c2ccc(-n3cccn3)c([N+](=O)[O-])c2)c1 | 6.3µM* | 0% | -5% | ? | -33*
Cc1ccc(-c2c(C(=O)N3CCN(c4cccc(C)c4)C(C)C3)oc(=O)c3ccccc23)cc1 (configuration not stated) | -7% | -11% | · | -15% | ·
COc1ccc(OC)c(C2CC(=O)N3CN(c4ccccc4F)CSC3=C2C#N)c1 (configuration not stated) | 28µM* | 25µM* | 2.2µM* | -23% | -84*
COc1ccc(OC(=O)c2nc(SCc3ccc(F)cc3)ncc2Cl)cc1 | ? | -8% | · | -17% | ·
CC(C)N1C(=O)S/C(=C\c2ccc(-c3ccc(Cl)c(C(=O)O)c3)o2)C1=O | · | · | · | · | 1
CN(C)c1ccc(-c2cc(C3C4C=CCCC4(C)C(=O)N3Cc3ccccc3)ccc2F)cc1 (configuration not stated) | · | · | · | · | 1
Cc1ccc2[nH]c3c(c2c1)CCc1cn[nH]c1-3 | 13µM* | ? | ? | 25µM*[quencher] | -19
Cc1[nH]c2ccccc2c1/C=N/NC(=O)c1cccs1 | 11µM* | 10% | -20% | 18µM*[quencher] | -9
SMILES | Tau fibril ThT | Tau FP inhib | KDM4E inh | Tau fluor counter | Coupling enz
COC(=O)[C@H](Cc1ccccc1)NC(=O)O[C@@H]1C(=O)c2ccc(OC)cc2O[C@H]1c1cccc(C(F)(F)F)c1 | -3% | -3% | 4% | -11% | -1
Cc1ccc2c(CNCCc3ccco3)c(C(=O)O)n(Cc3ccc(F)cc3)c2c1 | 0% | 5% | · | -2% | ·
CCOc1cc(/C=C2\C(=O)NN(c3ccccc3)C2=O)cc([N+](=O)[O-])c1O | ? | -12% | -5% | -23% | 3
COc1ccc(CN2C=C3C(=O)C(C)(OC(=O)C4CCCC4)C(=O)C=C3C=C2c2ccsc2)cc1 (configuration not stated) | 18µM*! | ? | ? | -7%[11.6 µM] | -4
CCCc1cc(=O)[nH]c(SCC(=O)NC2CCCc3ccccc32)n1 (configuration not stated) | 0% | -6% | -3% | 0% | -38*
COc1cc(OC)c(NC(=O)N2CCc3cc(OC)c(OC)cc3C2CC(=O)O)cc1Cl (configuration not stated) | -1% | 5% | · | 4% | ·
COc1ccc2c(c1)Sc1ccccc1N2CCN(C)C | -5% | 2% | ? | -5% | -6
CCNc1ccc(N=Nc2c(C)n(C)n(-c3ccccc3)c2=O)cc1 | 16µM* | 3% | -1% | -11% | -3
COc1cc(OC)c(OC)cc1/C=N/NC(=O)C[n+]1ccccc1 | 8% | 6% | 0% | 12% | 1
O=C(O)c1ccc(N/N=C/C(Br)=C/c2ccccc2)cc1 | 14µM* | 7% | -6% | ? | 7
COc1ccc(-c2c(O)c3cc(O)cc(O)c3oc2=O)cc1 | · | · | · | · | 1
CCCc1ccc(C2Sc3ccccc3NC3=C2C(=O)c2ccccc23)cc1 (configuration not stated) | ? | ? | · | 3.2µM*[quencher] | ·
CCCN1C(=O)S/C(=C\c2ccc(N3CCOCC3)o2)C1=O | 18µM* | -18% | ? | -27% | -50*
COc1ccc2nc(N3CCCCC3)c(/C=C3\SC(=S)NC3=O)cc2c1 | 14µM* | -3% | 1% | ? | 6
Oc1ccccc1/C=N/Nc1ccccc1 | ? | 18% | -12% | 25µM*[quencher] | -1
CCOc1ccc(-c2cccc(NS(=O)(=O)c3c(C)cc(C)cc3C)c2)nn1 | -5% | -10% | · | ? | ·
CCOC(=O)N1CCN(c2cc(N)c([N+](=O)[O-])cc2F)CC1 | 4.5µM* | -4% | -6% | -16% | 2
O=C(O)c1ccc(-c2ccc(/C=C3\NC(=O)N(Cc4ccc(Cl)cc4)C3=O)o2)cc1Cl | 28µM* | ? | ? | -26% | 7
CCn1nc([N+](=O)[O-])c(C(C#N)c2nc3cc(C(F)(F)F)ccc3s2)c(Cl)c1=O (configuration not stated) | 4.5µM* | 20µM* | 6% | 6.3µM*[quencher] | -2
CC(=O)Nc1ccc(S(=O)(=O)Nc2nnc(CC(C)(C)C)s2)cc1 | 4µM* | 18% | -2% | -33% | 0
